# In PubChem BioAssay (NCATS):
# Several values for one entry are separate records, joined by “and”; a condition that tells them apart may be missing. Identical values can stand only once. Peptide text beside a SMILES is read from it.
# Assay: qHTS profiling for inhibitors of Plasmodium falciparum (DD2) proliferation (AID 743323)
# Conditions: lower = more inhibition; at 28.7 µM (top of the series) unless noted
# Procedure, shortened: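 Parasite proliferation measured via DNA-dye fluorescence, as uninfected erythrocytes lack DNA. Cultures at 0.3% parasitemia and 2.5% hematocrit incubated 72 h with compound; signal scaled between vehicle and 0.29 uM artemisinin wells.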
row,Structure (SMILES),"activity, percent of control"
1,Cc1ccc(NC(=O)c2ccc(CN3CCN(C)CC3)cc2)cc1Nc1nccc(-c2cccnc2)n1,7.63%
2,Nc1nc(Cl)nc2c1ncn2[C@H]1C[C@H](O)[C@@H](CO)O1,93.6% [at 57.5 µM]
3,Cc1cccc(-c2[nH]ncc2-c2ccc3ncccc3n2)n1,107% [at 57.5 µM]
4,COc1cc(Nc2c(C#N)cnc3cc(OCCCN4CCN(C)CC4)c(OC)cc23)c(Cl)cc1Cl,4.4%
5,CC(C)c1ccc2c(c1)c(SC(C)(C)C)c(CC(C)(C)C(=O)O)n2Cc1ccc(Cl)cc1,27.3%
6,Nc1cccc2c1CN(C1CCC(=O)NC1=O)C2=O (configuration not stated),89.3% [at 57.5 µM] and 104% [at 57.5 µM]
7,CCN(CCO)CCCC(C)Nc1ccnc2cc(Cl)ccc12 (configuration not stated),105% and 9.47%
8,CCOC(=O)C1=C(O)C(=O)N(Cc2ccccc2)C1,82.3%
9,CCN(CC)CCOc1ccc(Nc2ncc3cc(-c4c(Cl)cccc4Cl)c(=O)n(C)c3n2)cc1,1.4%
10,CCc1nc(N)nc(N)c1-c1ccc(Cl)cc1,90.3%
11,CC(C)C[C@H](NC(=O)[C@H](Cc1ccccc1)NC(=O)c1cnccn1)B(O)O,-0.17%
12,CCOC(=O)C(C)Oc1cccc2c(=O)n(CC(=O)Nc3ccc4c(c3)OCCO4)ccc12 (configuration not stated),97.4%
13,C[C@@H](N)C1CCC(C(=O)Nc2ccncc2)CC1 (some centres not stated),103%
14,CN(C)c1ccc2nc3ccc(=[N+](C)C)cc-3sc2c1,3.2% [at 57.5 µM]
15,Cc1cccc(C#Cc2ccccc2)n1,85.7%
16,S=c1nc[nH]c2nc[nH]c12,88.8% [at 57.5 µM]

# Assay: qHTS profiling for inhibitors of Plasmodium falciparum (HB3) proliferation (AID 743324);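 further: 100% = DMSO vehicle wells and 0% = artemisinin-treated control wells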
# Conditions: Plasmodium falciparum HB3 blood-stage proliferation; at 28.7 µM (top of the series) unless noted
# Procedure, shortened: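 SYBR Green fluorescence (485 ex/535 em) of lysed cultures, incubated overnight at room temperature in the dark, quantifies parasite DNA. Infected erythrocytes at 0.3% parasitemia and 2.5% hematocrit were exposed 72 h; values normalized to DMSO and 0.29 uM artemisinin controls.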
row,Structure (SMILES),"remaining proliferation (% of control), lower = more inhibition"
1,Cc1cccc(-c2[nH]ncc2-c2ccc3ncccc3n2)n1,89.3% [at 57.5 µM]
2,COc1cc(Nc2c(C#N)cnc3cc(OCCCN4CCN(C)CC4)c(OC)cc23)c(Cl)cc1Cl,1.13%
3,CC(C)c1ccc2c(c1)c(SC(C)(C)C)c(CC(C)(C)C(=O)O)n2Cc1ccc(Cl)cc1,22.8%
4,Nc1cccc2c1CN(C1CCC(=O)NC1=O)C2=O (configuration not stated),96.8% [at 57.5 µM] and 102% [at 57.5 µM]
5,CCN(CCO)CCCC(C)Nc1ccnc2cc(Cl)ccc12 (configuration not stated),1.3% and -0.152%
6,CCOC(=O)C1=C(O)C(=O)N(Cc2ccccc2)C1,67.7%
7,CCN(CC)CCOc1ccc(Nc2ncc3cc(-c4c(Cl)cccc4Cl)c(=O)n(C)c3n2)cc1,-0.176%
8,CCc1nc(N)nc(N)c1-c1ccc(Cl)cc1,3.84%
9,CC(C)C[C@H](NC(=O)[C@H](Cc1ccccc1)NC(=O)c1cnccn1)B(O)O,-0.165%
10,CCOC(=O)C(C)Oc1cccc2c(=O)n(CC(=O)Nc3ccc4c(c3)OCCO4)ccc12 (configuration not stated),104%
11,C[C@@H](N)C1CCC(C(=O)Nc2ccncc2)CC1 (some centres not stated),94.3%
12,CN(C)c1ccc2nc3ccc(=[N+](C)C)cc-3sc2c1,14.3% [at 57.5 µM]
13,Cc1cccc(C#Cc2ccccc2)n1,75.6%

# Assay: qHTS profiling of the MIPE4 collection as inhibitors of Plasmodium falciparum (3D7) proliferation (AID 743344);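 further: scaled between DMSO vehicle wells and 0.29 µM artemisinin as full inhibition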
# Conditions: P. falciparum 3D7 in erythrocytes, SYBR Green DNA fluorescence, 72 h; at 28.5 µM (top of the series) unless noted
# Procedure, shortened: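 Parasite DNA was quantified by SYBR Green I fluorescence (ex 485, em 535 nm) after overnight lysis in saponin/Triton buffer at room temperature. Cultures at 0.3% parasitemia and 2.5% hematocrit were first exposed to compound for 72 h at 37 C; signals were normalised to artemisinin (0.29 uM) and vehicle wells.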
row,Structure (SMILES),"parasite growth, % of DMSO control"
1,Nc1nc(Cl)nc2c1ncn2[C@H]1C[C@H](O)[C@@H](CO)O1,102%
2,Cc1cccc(-c2[nH]ncc2-c2ccc3ncccc3n2)n1,74.7%
3,COc1cc(Nc2c(C#N)cnc3cc(OCCCN4CCN(C)CC4)c(OC)cc23)c(Cl)cc1Cl,6.35%
4,CC(C)c1ccc2c(c1)c(SC(C)(C)C)c(CC(C)(C)C(=O)O)n2Cc1ccc(Cl)cc1,21.7%
5,Nc1cccc2c1CN(C1CCC(=O)NC1=O)C2=O (configuration not stated),83.6% [at 57.5 µM]
6,CCN(CCO)CCCC(C)Nc1ccnc2cc(Cl)ccc12 (configuration not stated),20.1%
7,COC(=O)[C@H](Cc1ccccc1)NC(=O)[C@@H](N)CC(=O)O (H-Asp-Phe-OMe),88.6%
8,CCN(CC)CCOc1ccc(Nc2ncc3cc(-c4c(Cl)cccc4Cl)c(=O)n(C)c3n2)cc1,6.09%
9,CCc1nc(N)nc(N)c1-c1ccc(Cl)cc1,30.2%
10,CCOC(=O)C(C)Oc1cccc2c(=O)n(CC(=O)Nc3ccc4c(c3)OCCO4)ccc12 (configuration not stated),72.1%
11,N[C@@H](Cc1cc(I)c(Oc2cc(I)c(O)c(I)c2)c(I)c1)C(=O)O,89.8%
12,Oc1ccc(-c2nc(-c3ccc(F)cc3)c(-c3ccncc3)[nH]2)cc1,37%
13,O=C(NOCC1CC1)c1ccc(F)c(F)c1Nc1ccc(I)cc1Cl,24.6%
14,NS(=O)(=O)c1cc(C(=O)O)c(NCc2ccco2)cc1Cl,58.2%
15,CCCc1cc(=O)[nH]c(=S)[nH]1,95.4%
16,CC1(C)NC(=O)N(c2ccc([N+](=O)[O-])c(C(F)(F)F)c2)C1=O,83.6%
17,O=c1c(O)c(-c2ccc(O)cc2O)oc2cc(O)cc(O)c12,80.8%
18,C[C@@H](N)C1CCC(C(=O)Nc2ccncc2)CC1 (some centres not stated),85.6%
19,O=Nc1c(-c2c(O)[nH]c3cc(Br)ccc23)[nH]c2ccccc12,2.9%
20,CN(C)c1ccc2nc3ccc(=[N+](C)C)cc-3sc2c1,60.1% and 20%
21,Cc1cccc(C#Cc2ccccc2)n1,23.9%
22,COc1cc(OC)c(C(=O)CCCN2CCCC2)c(OC)c1,90.8%
23,S=c1nc[nH]c2nc[nH]c12,68.3%
